Records with an inconclusive call do not appear. The source made the active and inactive calls. Calls come from the whole dose curve; as a rule, active = well fitted inhibition curve with a large enough effect; inconclusive = small, poorly fitted or top-dose-only effect; inactive = no such curve, though single readings can be large or run the other way.
experiment: BET inhibitor-based combinations targeting novel dependencies in MECOM-rearranged (r) AML: MV-4-11 cell line (AID 2202233); details: MV-4-11 AML viability, CellTiter-Glo luminescence, 48 h; series mostly up to 46 µM; viability, % of control: at the top concentration; note: nearly all actives have a fitted effect of over 45% in size;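 for viability, % of control: plate controls were DMSO for no effect and blank wells for full effect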
Outline: (§1)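 Each compound is tested in an 11-point concentration series against 500 seeded cells/well for 48 hr. The luminescent viability signal is normalized to DMSO and blank wells, then reduced to AUC and a cell-line-centred Z-AUC.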
Potency is the fitted concentration of half-maximal effect.

| Compound | viability, % of control | Potency |
| --- | --- | --- |
| C=C1C[C@H]2C=Nc3cc(OCCCOc4cc5c(cc4OC)C(=O)N4CC(=C)C[C@H]4C=N5)c(OC)cc3C(=O)N2C1 | 9.3% (inactive) |  |
| C#C[C@]1(O)CC[C@H]2[C@@H]3CCc4cc(O)ccc4[C@H]3CC[C@@]21C |  | 20.9 µM (active) |
| C/C=C/C[C@@H](C)C(=O)[C@H]1C(=O)N[C@@H](C(C)C)C(=O)N(C)CC(=O)N(C)[C@@H](CC(C)C)C(=O)N[C@@H](C(C)C)C(=O)N(C)[C@@H](CC(C)C)C(=O)N[C@@H](C)C(=O)N[C@H](C)C(=O)N(C)[C@@H](CC(C)C)C(=O)N(C)[C@@H](CC(C)C)C(=O)N(C)[C@@H](C(C)C)C(=O)N1C |  | 8.11 µM (active) |
| CCCCN(CCCC)CCC(O)c1cc2c(Cl)cc(Cl)cc2c2cc(C(F)(F)F)ccc12 (configuration not stated) |  | 18.6 µM (active) |
| C[C@@]1(c2ncncc2F)NC(=O)c2cc(-c3cn[nH]c3)ccc21 |  | 14.8 µM (active) |
| COc1ccc(CC2c3cc(OC)c(OC)cc3CC[N+]2(C)CCC(=O)OCCCCCOC(=O)CC[N+]2(C)CCc3cc(OC)c(OC)cc3C2Cc2ccc(OC)c(OC)c2)cc1OC (configuration not stated) |  | 18.6 µM (active) |
| Cc1nc(C)c(CN2CCN(C(c3ccc(F)cc3)c3ccc(F)cc3)CC2)nc1C |  | 18.6 µM (active) |

experiment: BET inhibitor-based combinations targeting novel dependencies in MECOM-rearranged (r) AML: HNT-34 cell line (AID 2202234); details: HNT-34 AML viability, CellTiter-Glo luminescence, 48 h; series mostly up to 46 µM; viability (% of control): at the top concentration; note: nearly all actives have a fitted effect of over 35% in size;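 for viability (% of control): plate controls were vehicle wells for no effect and cell-free wells for full effect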
Outline: as §1

| Compound | Potency | viability (% of control) |
| --- | --- | --- |
| COc1ccc2c(c1)[C@]1(C[C@H]1c1ccc3c(/C=C/c4ccc(CN5C[C@@H](C)O[C@@H](C)C5)cc4)n[nH]c3c1)C(=O)N2 | 1.32 µM (active) |  |
| NC(=O)c1cnc2[nH]ccc2c1NC1C2CC3C[C@H]1CC(O)(C3)C2 (some centres not stated) | 8.33 µM (active) |  |
| O=C(/C=C/c1ccc(Cl)cc1)N1CCC2(CC1)CN(Cc1ccc(Cl)c(Cl)c1)C(=O)O2 | 26.3 µM (active) |  |
| CCN(CC)C(=O)Cc1csc(NS(=O)(=O)c2cccc(Cl)c2C)n1 |  | 95.6% (inactive) |
| Cc1cc(Oc2ccc3nc(COc4ccc(CC5SC(=O)NC5=O)cc4)n(C)c3c2)cc(C)c1N (configuration not stated) |  | 104% (inactive) |
| CN(C)c1ccccc1CN1CCCN(Cc2ccccc2N(C)C)C1c1ccncc1 |  | 67.2% (inactive) |
| O=C(NO)C1(CS(=O)(=O)c2ccc(Oc3ccc(Cl)cc3)cc2)CCOCC1 | 8.33 µM (active) |  |
| CN1C(=O)N(c2cc(Cl)cc(Cl)c2)C(=O)[C@]12CN(Cc1cc(C(=O)O)cs1)C[C@H]2c1ccc(C#N)cc1 |  | 79.5% (inactive) |
| CCOc1cc(CC(=O)N[C@@H](CC(C)C)c2ccccc2N2CCCCC2)ccc1C(=O)O |  | 106% (inactive) |
| CCS(=O)(=O)c1ccc2oc(-c3ccc4ccccc4c3)nc2c1 |  | 95.9% (inactive) |
| C=C1CCC[C@]2(C)C=C3OC(=O)C(C)=C3C[C@@H]12 |  | 106% (inactive) |
| CN(C(=O)CNC(=O)/C=C/c1cccc(Cl)c1)C1CCS(=O)(=O)CC1 |  | 91.6% (inactive) |
| CC(=O)N1CCN(c2ccc(NC(=O)Cc3cnc(-c4ccnc(F)c4)c(C)c3)nc2)CC1 |  | 92.3% (inactive) |
| CC[C@H](C)[C@@H]([C@@H](CC(=O)N1CCC[C@H]1[C@H](OC)[C@@H](C)C(=O)N[C@@H](Cc1ccccc1)c1nccs1)OC)N(C)C(=O)[C@@H](NC(=O)[C@H](C(C)C)N(C)C)C(C)C |  | 29.7% (inactive) |
| CS(=O)(=O)c1ccc([C@@H](CC2CCCC2)C(=O)Nc2nccs2)cc1 |  | 81.3% (inactive) |

Source: PubChem BioAssay (NCATS)
